A selection: hits, their analogues and other compounds. The true share with any hit is near 3%.
TRb-SRC2 inh: TRbeta-SRC2 interaction inhibition. 280,000 compounds, 0.065% hits. Potency, µM (titrated, usually from 106 µM), inactives show top-dose activity change, negative = inhibition, actives largely listed as inhibitors. TRbeta-SRC2 peptide binding, fluorescence polarization; receptor liganded with 1 µM T3;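 also: plate controls were bound peptide for no effect and peptide without receptor for full effect; nearly all actives have a fitted effect of over 50% in size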
Target sequence (P10828 whole entry, looked up): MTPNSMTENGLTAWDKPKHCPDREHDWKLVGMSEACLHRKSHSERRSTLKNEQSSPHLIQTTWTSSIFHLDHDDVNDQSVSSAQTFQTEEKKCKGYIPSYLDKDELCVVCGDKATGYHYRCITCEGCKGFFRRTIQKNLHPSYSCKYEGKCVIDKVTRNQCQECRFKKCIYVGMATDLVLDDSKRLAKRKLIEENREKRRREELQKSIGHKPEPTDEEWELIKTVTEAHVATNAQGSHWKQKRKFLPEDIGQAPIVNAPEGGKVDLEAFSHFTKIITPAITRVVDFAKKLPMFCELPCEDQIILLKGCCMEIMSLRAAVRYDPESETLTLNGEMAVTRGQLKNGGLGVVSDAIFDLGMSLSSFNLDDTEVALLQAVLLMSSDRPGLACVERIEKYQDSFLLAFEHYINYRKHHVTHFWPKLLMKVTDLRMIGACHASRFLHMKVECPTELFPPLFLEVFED
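Read-out is fluorescence polarization (555 nm excitation, 632 nm emission) of a Texas Red SRC2 coactivator peptide; loss of signal reflects blocked binding to human TRb ligand-binding domain in the presence of 1 uM T3.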
TR SRC2 fluor cs: alters Texas Red total fluorescence, flagging assay interference; TRb/SRC2 Texas Red total fluorescence interference; Potency, µM (highest dose often 106 µM), for the others: top-dose fluorescence change, negative = quenching; 280,000 compounds, 0.29% hits; AID 1479; active = well fitted curve in either direction with a large enough effect; inconclusive = small, poorly fitted or top-dose-only effect
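Human TRb ligand-binding domain at 0.6 uM with 20 nM Texas Red SRC2 peptide in Tris buffer containing 1 uM T3 and 5% DMSO, incubated with compound 5 h at ambient temperature. Total fluorescence (555/632 nm) calculated as parallel + 2 × perpendicular.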
Tau fibril ThT: inhibitors of human tau fibril formation, thioflavin T binding; P10636; recombinant tau K18 P301L, heparin-induced fibrillization, ThT fluorescence; Potency, µM (highest dose often 57.4 µM), without a hit: top-dose activity, negative = inhibition, hits mostly inhibitors; 270,000 compounds, 2.1% hits; AID 1460; also: nearly all actives have a fitted effect of over 55% in size
Target sequence (P10636 561-689 P618L limits assumed): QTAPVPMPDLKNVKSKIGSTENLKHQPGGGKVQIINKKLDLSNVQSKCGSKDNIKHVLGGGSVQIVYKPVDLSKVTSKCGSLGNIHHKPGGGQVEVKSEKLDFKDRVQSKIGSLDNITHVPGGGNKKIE
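Heparin-induced (20 uM) aggregation of recombinant human K18 P301L tau, 15 uM unlabeled with 0.24 uM labeled, pH 7 acetate buffer, 6 hr at 37 C with compound. Fibrils quantified by 30 uM ThT fluorescence after 1 hr ambient incubation.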
Tau fluor cs: counter-screen for tau fibril formation inhibitors; tau K18 P301L Alexa594 fluorescence, heparin fibrillization; Potency, µM (doses to about 57.7 µM), inactives show top-dose activity change, negative = decrease; 280,000 compounds, 0.93% hits; AID 1463; also: nearly all actives have a fitted effect of over 55% in size
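Human tau K18 P301L (15 uM unlabeled, 0.24 uM Alexa 594-labeled) in 100 mM sodium acetate pH 7 with 20 uM heparin, 6 hr at 37 C. ThT 30 uM added, 1 hr ambient; Alexa 594 FP and total fluorescence read at 555/632 nm.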
Tau FP inhib: tau fibrillization inhibition (FP); P10636; K18 P301L tau heparin fibrillization, Alexa594 FP, 6 h; Potency, µM (titrated, usually from 57.7 µM), for the others: at the top dose activity, negative = inhibition, most hits filed as inhibitors; 280,000 compounds, 0.39% hits; AID 1468; also: nearly all actives have a fitted effect of over 55% in size
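Quantitative HTS format: compounds meet 15 uM recombinant K18 P301L tau and Alexa 594-tau tracer in 100 mM sodium acetate pH 7; 20 uM heparin triggers fibrillization at 37 C over 6 hr; FP gives the signal.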
The depositor's hits bear a star; [ ] = dose if it differs, or a comment. Unless noted, calls follow the shape of the dose curve; as a rule, active = well fitted curve in the direction sought with a large enough effect; inconclusive = small, poorly fitted or top-dose-only effect, or another doubt; inactive = no such curve, though single readings can be large; an effect the other way counts as inactive or inconclusive. Unless noted, % is scaled to controls: 0 for no effect and ±100 for the full control effect; potency is read from the fitted curve at half-maximal effect.

What do the screens show for `CN1C(=O)c2ccccc2Sc2ccc(NC(=O)N3CCN(c4ccc(F)cc4)CC3)cc21`?
TRb-SRC2 inh: -2%; TR SRC2 fluor cs: -2%; Tau fibril ThT: -20%; Tau fluor cs: -15%; Tau FP inhib: 3%

How did O=C(N/N=C(\CC(=O)c1cccs1)C(F)(F)F)c1ccncc1 do in these assays?
TRb-SRC2 inh: 2%; TR SRC2 fluor cs: -2%; Tau fibril ThT: 14µM*; Tau fluor cs: inconclusive; Tau FP inhib: 8%

Results for COc1ccc(NC2=C(c3ccc(OC)cc3)C(=O)c3ccccc32)cc1 ?
TRb-SRC2 inh: 1%; TR SRC2 fluor cs: 1%; Tau fibril ThT: inconclusive; Tau fluor cs: inconclusive; Tau FP inhib: inconclusive

What do the screens show for `Cc1ccc(-c2[nH]c3ccccc3c2C(C[N+](=O)[O-])c2ccco2)cc1` (configuration not stated)?
TRb-SRC2 inh: -14%; TR SRC2 fluor cs: 4%; Tau fibril ThT: inconclusive; Tau fluor cs: 13µM*[quencher]; Tau FP inhib: -15%

Results for COc1ccc(C(=O)/C=C/c2ccc(F)cc2)c(OC(=O)c2ccc([N+](=O)[O-])cc2)c1 ?
TRb-SRC2 inh: 5%; TR SRC2 fluor cs: -1%; Tau fibril ThT: 10µM*; Tau fluor cs: 13µM*[quencher]; Tau FP inhib: 0%

What do the screens show for `Cc1ccc2scc(N3CCN(c4ccc(F)cc4)CC3)c(=O)c2c1`?
TRb-SRC2 inh: 7%; TR SRC2 fluor cs: 3%; Tau fibril ThT: 8.9µM*; Tau fluor cs: -22%; Tau FP inhib: -6%

How did Cc1ccc2c(c1)N(C(=O)N1CCC(C(=O)NCCc3ccc(Cl)cc3)CC1)CC(C)O2 (configuration not stated) do in these assays?
TRb-SRC2 inh: -6%; TR SRC2 fluor cs: 0%; Tau fibril ThT: -4%; Tau fluor cs: 7.9µM*[quencher]; Tau FP inhib: 7%

Results for Cc1ccc(C2C(/C=C3/SC(=S)NC3=O)=C(c3cccs3)Oc3ccccc32)cc1 (configuration not stated) ?
TRb-SRC2 inh: 19%; TR SRC2 fluor cs: -19%; Tau fibril ThT: 13µM*; Tau fluor cs: inconclusive; Tau FP inhib: -6%

How did CCn1c(=O)cc(SCC(=O)NCc2ccc(Cl)cc2)c2ccccc21 do in these assays?
TRb-SRC2 inh: -1%; TR SRC2 fluor cs: -3%; Tau fibril ThT: 1%; Tau fluor cs: -1%; Tau FP inhib: 1%

How did CCCc1nnc(NC(=O)c2nc(S(=O)(=O)Cc3ccc(C)cc3)ncc2Cl)s1 do in these assays?
TRb-SRC2 inh: -6%; TR SRC2 fluor cs: -3%; Tau fibril ThT: inconclusive; Tau fluor cs: -20%; Tau FP inhib: inconclusive

How did CCCCn1c(=O)c2oc3ccccc3c2n(CC(=O)Nc2ccc(CC)cc2)c1=O do in these assays?
TRb-SRC2 inh: -2%; TR SRC2 fluor cs: 0%; Tau fibril ThT: 6%; Tau fluor cs: -4%; Tau FP inhib: -14%

How did COc1cc(CNc2nc3ccccc3n2C)cc(OC)c1OC do in these assays?
TRb-SRC2 inh: 1%; TR SRC2 fluor cs: -1%; Tau fibril ThT: 3%; Tau fluor cs: 3%; Tau FP inhib: 2%

What do the screens show for `COc1ccc2c(c1)O[C@@H](c1ccc3c(c1)OCO3)[C@H](O)C2=O`?
TRb-SRC2 inh: 3%; TR SRC2 fluor cs: -1%; Tau fibril ThT: -10%; Tau fluor cs: -4%; Tau FP inhib: -8%

Results for CCC1S/C(=N/C(=O)NC2CCCCC2)NC1=O (configuration not stated) ?
TRb-SRC2 inh: 2%; TR SRC2 fluor cs: 1%; Tau fibril ThT: -7%; Tau fluor cs: -8%; Tau FP inhib: -12%

How did O=C(CSc1nnc(-c2ccccc2)c(-c2ccccc2)n1)NCc1ccco1 do in these assays?
TRb-SRC2 inh: -1%; TR SRC2 fluor cs: -2%; Tau fibril ThT: -9%; Tau fluor cs: -3%; Tau FP inhib: 7%

What do the screens show for `Cc1cccc(N2C(S)=C(C#N)C(=O)NC2c2cccs2)c1` (configuration not stated)?
TRb-SRC2 inh: 4%; TR SRC2 fluor cs: 1%; Tau fibril ThT: 32µM*; Tau fluor cs: -29%; Tau FP inhib: inconclusive

What do the screens show for `O=C(/C=C/c1ccc2c(c1)OCO2)Nc1c(C(=O)O)[nH]c2ccccc12`?
TRb-SRC2 inh: 3%; TR SRC2 fluor cs: -32%; Tau fibril ThT: 13µM*; Tau fluor cs: -29%; Tau FP inhib: 10%

How did O=C(O)CCC(=O)Nc1sc2c(c1C(=O)Nc1ccccc1)CCCCC2 do in these assays?
TRb-SRC2 inh: -9%; TR SRC2 fluor cs: -3%; Tau fibril ThT: 14µM*; Tau fluor cs: -30%; Tau FP inhib: inconclusive

How did C[C@@H](C(=O)Nc1ccc2ccccc2c1)[C@H]1C[C@]1(C)[C@H](NC(=O)Oc1ccc(F)cc1)c1ccccc1 do in these assays?
TRb-SRC2 inh: 3%; TR SRC2 fluor cs: 1%; Tau fibril ThT: -6%; Tau fluor cs: -15%; Tau FP inhib: -14%

What do the screens show for `O=C1CC(c2ccc(O)c(O)c2)Oc2c1ccc(O)c2O` (configuration not stated)?
TRb-SRC2 inh: 1%; TR SRC2 fluor cs: -8%; Tau fibril ThT: 16µM*; Tau fluor cs: inconclusive; Tau FP inhib: inconclusive

What do the screens show for `C=C1CCN(C(CC(C)C)C(=O)Nc2nc3ccc(Cl)cc3s2)S(=O)(=O)c2ccccc21` (configuration not stated)?
TRb-SRC2 inh: 3%; TR SRC2 fluor cs: -1%

What do the screens show for `C=Cc1ccc(CSc2nc(-c3ccccc3Cl)nc3c2Cc2c(CO)cnc(C)c2O3)cc1`?
TRb-SRC2 inh: 9%; TR SRC2 fluor cs: -2%; Tau fibril ThT: -6%; Tau fluor cs: -12%; Tau FP inhib: -3%

How did CC(=O)N1CCN(C(=S)c2ccc(Cl)cc2)CC1 do in these assays?
TRb-SRC2 inh: -15%; TR SRC2 fluor cs: 1%; Tau fibril ThT: 6%; Tau fluor cs: 0%; Tau FP inhib: -3%

Results for CC1(C)CC(=O)C2=C(C1)NC1=C(C(=O)c3ccccc31)C2c1cc([N+](=O)[O-])ccc1O (configuration not stated) ?
TRb-SRC2 inh: -1%; TR SRC2 fluor cs: -5%; Tau fibril ThT: 14µM*; Tau fluor cs: 16µM*[quencher]; Tau FP inhib: 7%

Results for O=C(Nc1ccc(F)c(Cl)c1)N1CC=C(c2c[nH]c3ccccc23)CC1 ?
TRb-SRC2 inh: -5%; TR SRC2 fluor cs: -1%; Tau fibril ThT: 6.3µM*; Tau fluor cs: 7.9µM*[quencher]; Tau FP inhib: inconclusive

How did O=C1c2ccccc2C(=O)C1c1ccc2ccccc2n1 do in these assays?
TRb-SRC2 inh: -9%; TR SRC2 fluor cs: -3%; Tau fibril ThT: 2.2µM*; Tau fluor cs: -5%; Tau FP inhib: 2%

What do the screens show for `COc1ccc(N/C=C\C(=O)c2ccc3c(c2)OCO3)cc1`?
TRb-SRC2 inh: 0%; TR SRC2 fluor cs: 0%; Tau fibril ThT: inconclusive; Tau fluor cs: -28%; Tau FP inhib: 3%

What do the screens show for `Cc1cccn2c(=O)c(/C=C(\C#N)C(=O)NC3CCS(=O)(=O)C3)c(N3CCC(C(N)=O)CC3)nc12` (configuration not stated)?
TRb-SRC2 inh: -20%[53 µM]; TR SRC2 fluor cs: 0.0003µM*[quencher]; Tau fibril ThT: 2%; Tau fluor cs: 2%; Tau FP inhib: 0%

Results for COc1ccc(C2NC(=O)NC3=C2CCc2ccccc23)cc1 (configuration not stated) ?
TRb-SRC2 inh: -1%; TR SRC2 fluor cs: -1%; Tau fibril ThT: 25µM*; Tau fluor cs: -19%; Tau FP inhib: inconclusive

High-throughput results: PubChem BioAssay, National Center for Advancing Translational Sciences (NCATS)
